Reference: ChEMBL document CHEMBL3988442, “University of Dundee, Small-Polar-MMV Screening Library” (2021)
For some assays here: Results with a measured potency or affinity are listed apart.

How the values were obtained:
Set-up in all cases: scale not given: direction of the effect not stated beside the values
[1] = target: Protein translocase subunit SecA (Escherichia coli (strain K12)) (UniProt P10408); assay: Assay to Identify E. coli SecA ATPase Inhibitors; format: functional; conditions: 30 µM
[2] = target: T1, Ubiquitin-activating enzyme e1, putative (Leishmania donovani (strain BPK282A1)) (UniProt E9BSI1); assay: Leishmania donovani Ubiquitin Activating Enzyme (LdE1); format: functional; conditions: 30 µM
T1 sequence (whole entry): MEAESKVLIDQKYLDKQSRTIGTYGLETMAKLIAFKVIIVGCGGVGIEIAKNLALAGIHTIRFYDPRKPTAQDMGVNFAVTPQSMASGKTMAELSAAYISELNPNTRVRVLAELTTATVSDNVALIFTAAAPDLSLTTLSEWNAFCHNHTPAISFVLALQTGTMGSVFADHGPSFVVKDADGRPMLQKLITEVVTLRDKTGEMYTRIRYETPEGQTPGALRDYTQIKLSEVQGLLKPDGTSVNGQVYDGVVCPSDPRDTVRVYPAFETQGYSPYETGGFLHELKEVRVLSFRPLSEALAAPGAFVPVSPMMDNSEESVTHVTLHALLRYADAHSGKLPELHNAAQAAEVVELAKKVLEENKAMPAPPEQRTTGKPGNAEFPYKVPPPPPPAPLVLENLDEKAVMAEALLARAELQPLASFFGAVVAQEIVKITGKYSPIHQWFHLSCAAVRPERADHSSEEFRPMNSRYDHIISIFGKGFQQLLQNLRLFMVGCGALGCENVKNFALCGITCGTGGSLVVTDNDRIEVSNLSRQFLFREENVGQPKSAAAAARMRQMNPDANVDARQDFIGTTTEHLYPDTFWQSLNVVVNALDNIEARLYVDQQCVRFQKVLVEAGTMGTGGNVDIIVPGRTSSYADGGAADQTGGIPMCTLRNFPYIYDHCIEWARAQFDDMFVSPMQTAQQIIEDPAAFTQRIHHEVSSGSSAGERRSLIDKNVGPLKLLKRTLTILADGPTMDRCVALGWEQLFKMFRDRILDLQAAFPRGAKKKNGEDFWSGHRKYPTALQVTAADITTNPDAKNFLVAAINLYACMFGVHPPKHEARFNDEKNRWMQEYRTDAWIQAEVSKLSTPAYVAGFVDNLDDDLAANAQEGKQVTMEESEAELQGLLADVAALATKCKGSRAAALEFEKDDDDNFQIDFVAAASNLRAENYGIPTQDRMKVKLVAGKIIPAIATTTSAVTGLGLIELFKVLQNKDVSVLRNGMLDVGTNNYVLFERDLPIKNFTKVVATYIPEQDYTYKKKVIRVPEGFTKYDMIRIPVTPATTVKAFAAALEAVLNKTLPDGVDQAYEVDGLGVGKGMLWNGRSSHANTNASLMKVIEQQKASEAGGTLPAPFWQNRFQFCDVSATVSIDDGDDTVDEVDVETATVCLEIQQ

[3] = target: AMP-activated protein kinase, AMPK (Homo sapiens) (UniProt P54646+O43741+P54619+Q9UGJ0+Q9Y478+Q13131+Q9UGI9); assay: AMP-dependent Kinase enzyme assay. An in vitro enzyme assay that detects ADP turnover that is directly proportional to AMPK activity. This uses naive AMPK that is activated during the assay with MK-8722; format: functional; conditions: 30 µM
[4] = target: Sialic acid-binding Ig-like lectin 9 (Homo sapiens) (UniProt Q9Y336); assay: Hs-Siglec9 ALPHAscreen SOP 20170721; conditions: 10 µM
Trypanosoma cruzi = assay: Trypanosoma cruzi phosphomannomutase and mannose-1-phosphate guanylyltransferase assay; format: functional; conditions: 10 µM
[5] = target: T2, Arginase-2, mitochondrial (Homo sapiens) (UniProt P78540); assay: in vitro enzyme assay to detect the production of urea directly proportional to the activity of Arginase II; format: functional; conditions: 33.3 µM; note: in the data most compounds retested in dose-response had high values
T2 sequence (whole entry): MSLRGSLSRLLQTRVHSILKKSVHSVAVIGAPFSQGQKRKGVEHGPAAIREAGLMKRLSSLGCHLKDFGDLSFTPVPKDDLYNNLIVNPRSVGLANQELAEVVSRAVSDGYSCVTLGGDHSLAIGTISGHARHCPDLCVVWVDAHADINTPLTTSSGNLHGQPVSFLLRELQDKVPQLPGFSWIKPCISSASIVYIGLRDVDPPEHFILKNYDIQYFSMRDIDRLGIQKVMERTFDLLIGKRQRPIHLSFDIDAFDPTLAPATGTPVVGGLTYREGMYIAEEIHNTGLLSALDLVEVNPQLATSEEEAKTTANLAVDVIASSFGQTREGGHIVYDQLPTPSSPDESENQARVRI

[6] = target: T3, Proteasome subunit beta (Trypanosoma cruzi) (UniProt O96673); assay: Trypanosoma cruzi proteasome chymotrypsin-like activity (TcProtChymo) assay.; note: in the data most compounds retested in dose-response had high values; format: functional; conditions: 9.37 µM
T3 sequence (whole entry): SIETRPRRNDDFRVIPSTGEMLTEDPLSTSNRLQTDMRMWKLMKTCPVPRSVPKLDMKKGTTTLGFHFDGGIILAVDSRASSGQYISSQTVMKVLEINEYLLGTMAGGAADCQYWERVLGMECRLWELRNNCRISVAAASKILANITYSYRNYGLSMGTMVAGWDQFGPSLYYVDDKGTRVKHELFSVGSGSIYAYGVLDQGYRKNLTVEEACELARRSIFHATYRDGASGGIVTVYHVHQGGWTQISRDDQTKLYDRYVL

Homo sapiens = organism: Homo sapiens; assay: To identify inhibition of the IFN signalling (Jak-Stat) pathway via expression of an eGFP reporter gene under the control of an IFN-stimulated response element (ISRE) containing MxA promoter.; format: functional; conditions: 30 µM
[7] = target: T4, Tyrosyl-tRNA synthetase, putative (Trypanosoma cruzi (strain CL Brener)) (UniProt Q4DSP6); assay: Trypanosoma cruzi tyrosyl tRNA synthetase (TcYRS) _High Tyrosine SOP; format: functional; conditions: 30 µM; note: in the data most compounds retested in dose-response had high values
T4 sequence (whole entry): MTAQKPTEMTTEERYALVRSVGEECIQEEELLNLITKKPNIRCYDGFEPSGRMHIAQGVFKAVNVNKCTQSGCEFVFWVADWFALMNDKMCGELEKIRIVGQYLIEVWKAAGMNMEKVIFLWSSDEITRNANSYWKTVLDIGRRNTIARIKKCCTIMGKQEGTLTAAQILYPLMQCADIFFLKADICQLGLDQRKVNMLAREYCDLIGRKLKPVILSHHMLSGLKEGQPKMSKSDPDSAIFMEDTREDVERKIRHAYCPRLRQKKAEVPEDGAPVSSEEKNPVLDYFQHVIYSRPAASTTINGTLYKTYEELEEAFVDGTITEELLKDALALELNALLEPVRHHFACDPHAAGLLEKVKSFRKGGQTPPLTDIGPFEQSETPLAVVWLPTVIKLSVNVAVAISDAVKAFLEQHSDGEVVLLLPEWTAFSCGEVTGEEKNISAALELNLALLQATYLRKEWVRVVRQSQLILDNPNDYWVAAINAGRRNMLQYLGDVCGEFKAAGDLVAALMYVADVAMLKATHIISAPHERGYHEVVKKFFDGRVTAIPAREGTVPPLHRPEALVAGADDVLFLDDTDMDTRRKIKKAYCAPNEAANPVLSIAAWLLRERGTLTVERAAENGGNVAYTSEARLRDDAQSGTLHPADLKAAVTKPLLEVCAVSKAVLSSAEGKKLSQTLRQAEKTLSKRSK

[8] = target: T4, Tyrosyl-tRNA synthetase, putative (Trypanosoma cruzi (strain CL Brener)); assay: Trypanosoma cruzi tyrosyl tRNA synthetase (TcYRS) SOP; format: functional; conditions: 30 µM
[9] = target: Chromo domain-containing protein 1 (Saccharomyces cerevisiae (strain ATCC 204508 / S288c) (Baker's yeast)) (UniProt P32657); assay: ScCHD-1 Enzyme Inhibition Assay; format: functional; conditions: 30 µM; note: in the data most compounds retested in dose-response had high values
Sequence of Chromo domain-containing protein 1 (Saccharomyces cerevisiae (strain ATCC 204508 / S288c) (Baker's yeast)) (P32657 whole entry, the tested form may be a part): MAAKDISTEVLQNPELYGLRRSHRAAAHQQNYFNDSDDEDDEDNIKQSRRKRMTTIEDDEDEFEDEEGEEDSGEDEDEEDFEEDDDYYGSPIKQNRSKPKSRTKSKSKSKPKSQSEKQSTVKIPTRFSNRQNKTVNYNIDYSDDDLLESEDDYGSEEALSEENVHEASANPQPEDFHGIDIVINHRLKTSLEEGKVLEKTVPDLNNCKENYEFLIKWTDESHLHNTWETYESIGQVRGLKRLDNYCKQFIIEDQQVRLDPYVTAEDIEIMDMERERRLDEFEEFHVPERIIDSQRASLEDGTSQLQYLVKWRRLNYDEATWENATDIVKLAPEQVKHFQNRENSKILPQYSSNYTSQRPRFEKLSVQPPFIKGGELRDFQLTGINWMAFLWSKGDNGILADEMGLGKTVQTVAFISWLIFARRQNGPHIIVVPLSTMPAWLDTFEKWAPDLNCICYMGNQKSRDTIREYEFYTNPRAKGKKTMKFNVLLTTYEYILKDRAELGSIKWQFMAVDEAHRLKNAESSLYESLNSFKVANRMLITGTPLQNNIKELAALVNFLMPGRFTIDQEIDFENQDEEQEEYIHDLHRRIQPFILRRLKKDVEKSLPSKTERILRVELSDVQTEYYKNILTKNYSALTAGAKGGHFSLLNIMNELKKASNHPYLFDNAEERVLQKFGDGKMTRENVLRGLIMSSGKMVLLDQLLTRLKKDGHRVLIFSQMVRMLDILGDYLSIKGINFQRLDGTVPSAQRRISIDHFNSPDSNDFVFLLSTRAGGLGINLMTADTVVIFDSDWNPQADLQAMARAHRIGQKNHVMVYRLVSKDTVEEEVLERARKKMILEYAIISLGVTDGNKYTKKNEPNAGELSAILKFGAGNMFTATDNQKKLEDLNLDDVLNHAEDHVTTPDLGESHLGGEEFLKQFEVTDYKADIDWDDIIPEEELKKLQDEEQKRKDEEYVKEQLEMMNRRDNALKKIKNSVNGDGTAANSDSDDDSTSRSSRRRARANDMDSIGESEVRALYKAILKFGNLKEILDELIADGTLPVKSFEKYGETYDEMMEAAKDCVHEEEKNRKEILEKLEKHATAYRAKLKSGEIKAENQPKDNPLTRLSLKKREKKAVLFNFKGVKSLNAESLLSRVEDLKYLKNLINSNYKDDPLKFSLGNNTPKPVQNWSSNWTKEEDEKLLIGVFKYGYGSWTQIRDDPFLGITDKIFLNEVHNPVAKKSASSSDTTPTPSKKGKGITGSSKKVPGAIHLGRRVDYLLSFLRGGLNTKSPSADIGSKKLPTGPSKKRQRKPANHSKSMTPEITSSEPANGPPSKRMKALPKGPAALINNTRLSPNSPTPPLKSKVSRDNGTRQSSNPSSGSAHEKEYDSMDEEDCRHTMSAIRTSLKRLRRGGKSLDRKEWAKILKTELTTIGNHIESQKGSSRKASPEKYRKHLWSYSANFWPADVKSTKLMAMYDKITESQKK

Sequence of Protein translocase subunit SecA (Escherichia coli (strain K12)) (P10408 whole entry): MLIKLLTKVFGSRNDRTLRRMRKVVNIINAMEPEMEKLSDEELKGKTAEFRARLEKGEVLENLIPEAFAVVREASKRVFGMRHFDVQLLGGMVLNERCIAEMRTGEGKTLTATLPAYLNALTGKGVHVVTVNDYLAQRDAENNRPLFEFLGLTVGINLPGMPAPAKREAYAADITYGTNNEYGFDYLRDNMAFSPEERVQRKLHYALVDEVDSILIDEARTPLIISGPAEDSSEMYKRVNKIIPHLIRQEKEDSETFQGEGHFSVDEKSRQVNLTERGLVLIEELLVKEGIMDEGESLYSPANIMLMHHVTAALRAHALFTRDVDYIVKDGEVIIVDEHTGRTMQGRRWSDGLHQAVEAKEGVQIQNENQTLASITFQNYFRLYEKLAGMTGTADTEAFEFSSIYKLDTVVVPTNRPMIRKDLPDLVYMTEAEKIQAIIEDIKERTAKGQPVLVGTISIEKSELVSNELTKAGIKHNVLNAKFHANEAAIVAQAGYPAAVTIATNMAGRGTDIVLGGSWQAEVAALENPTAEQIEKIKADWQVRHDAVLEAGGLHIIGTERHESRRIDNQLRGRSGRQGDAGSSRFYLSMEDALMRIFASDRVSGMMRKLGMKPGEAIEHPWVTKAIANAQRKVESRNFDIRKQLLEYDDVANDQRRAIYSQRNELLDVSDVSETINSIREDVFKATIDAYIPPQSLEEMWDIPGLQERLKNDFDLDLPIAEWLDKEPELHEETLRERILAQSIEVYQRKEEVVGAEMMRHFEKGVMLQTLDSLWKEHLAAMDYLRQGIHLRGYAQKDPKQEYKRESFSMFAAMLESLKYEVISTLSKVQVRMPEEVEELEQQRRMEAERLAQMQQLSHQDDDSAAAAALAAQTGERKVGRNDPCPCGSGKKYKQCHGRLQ
Sequence of Sialic acid-binding Ig-like lectin 9 (Homo sapiens) (Q9Y336 whole entry): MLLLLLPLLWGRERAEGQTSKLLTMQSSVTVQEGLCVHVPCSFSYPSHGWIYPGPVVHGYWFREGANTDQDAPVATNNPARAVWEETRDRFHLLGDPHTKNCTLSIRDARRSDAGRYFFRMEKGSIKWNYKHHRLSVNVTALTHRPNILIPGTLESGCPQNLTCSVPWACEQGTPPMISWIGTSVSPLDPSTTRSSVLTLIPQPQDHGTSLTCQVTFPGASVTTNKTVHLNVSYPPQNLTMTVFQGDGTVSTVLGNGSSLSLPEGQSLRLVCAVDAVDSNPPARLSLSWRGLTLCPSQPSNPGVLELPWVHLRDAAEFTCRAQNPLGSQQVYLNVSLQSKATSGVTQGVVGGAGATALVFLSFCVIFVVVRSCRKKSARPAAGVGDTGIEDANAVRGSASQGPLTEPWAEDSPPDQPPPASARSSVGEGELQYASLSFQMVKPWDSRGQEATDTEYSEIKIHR

| Structure (SMILES) | Percent Effect [1] [%] | Percent Effect [2] [%] | Percent Effect [3] [%] | Percent Effect [4] [%] | Percent Effect (Trypanosoma cruzi) [%] | Percent Effect [5] [%] | Percent Effect [6] [%] | Percent Effect (Homo sapiens) [%] | Percent Effect [7] [%] | Percent Effect [8] [%] | Percent Effect [9] [%] |
| --- | --- | --- | --- | --- | --- | --- | --- | --- | --- | --- | --- |
| O=C(NCCCn1cccn1)C1(c2ccc(Br)cc2)CC1 | 0.127 | 8.22 | 12.9 | -1.49 | -3.13 | 2.73 | 10.1 | 8.94 | 4.3 | 10 | -4.29 |
| COC(=O)c1cc(OCC2CCC2)cc(C(=O)N[C@@H]2CNCC[C@H]2O)c1 | -7.97 | 0 | -18.2 | 10.2 | -0.392 | -2.73 | 4.44 | 36 | 0 | 0 | -7.21 |
| Cn1nc(C2CCCN(C(=O)CO)C2)cc1O (stereo unspecified) | -4.16 | -6.76 | -113 | -1.22 | -3.75 | -0.232 | 1.4 | -6.44 | -6.45 | -9.09 | -2.64 |
| CCS(=O)(=O)CC(=O)NC(c1ccccc1)C1CCCCC1 (stereo unspecified) | -6.35 | 2.63 | 9.57 | -0.679 | 3.41 | -17.8 | 21.6 | -15.8 | 4.25 | 7.79 | -3.43 |
| COc1ccc(CN(C)C(=O)CCc2c(C)nc(C)[nH]c2=O)cc1OC | -2.11 | 6.94 | -3.92 | 5.86 | 5.15 | 0 | 20.2 | -1.63 | 7.37 | 12.8 | -3.31 |
| COCCCC(=O)NS(=O)(=O)c1ccc2c(c1)OCCCO2 | -3.41 | 5.26 | -3.3 | 9.85 | -7.94 | 5.75 | -0.0846 | 0.992 | 0.493 | -1.24 | 4.1 |
| CCc1nc2n(n1)CC(NCc1noc(-c3ccccc3)n1)CC2 (stereo unspecified) | -5.91 | 5.26 | -5.76 | 10.4 | 9.06 | 2.52 | -2.28 | -13.2 | 3.45 | 16.1 | -6.43 |
| Cn1nccc1C(=O)N1CCOC(Cc2cccnc2)C1 (stereo unspecified) | -5.75 | 10.7 | -3.23 | 4.56 | 5.91 | -3.03 | -4.85 | 7.36 | 6.38 | 16.7 | -7.31 |
| Cc1ccc(CC(=O)N2CSCC2C(=O)N(C)Cc2ccco2)o1 (stereo unspecified) | -2.18 | 2.63 | 17.7 | -8.06 | -2.89 | 3.24 | 7.02 | -5.97 | 3.45 | 1.24 | -0.996 |
| COc1cccc(N2CCN(CCC(=O)NC3CCCC3)CC2)c1 | -4.61 | 7.89 | 6.03 | 5.22 | -0.292 | -22.5 | 16.6 | 4.41 | 9.57 | 13 | -4.62 |
| N#Cc1ccc(C2CC(=O)Nc3c2cnn3C2CCCC2)cc1 (stereo unspecified) | -3.53 | 13.3 | 0.53 | 17.4 | 4.77 | 19.3 | 3.66 | 6.86 | 1.64 | 8.64 | -14.9 |
| CN1CC(=O)N(c2cnn(C)c2)CC12CCN(Cc1ccccc1)C2 (stereo unspecified) | -4.4 | 5.48 | -2.44 | 7.88 | 10.3 | -4.39 | 4.02 | -7.57 | 5.21 | 8.64 | -4.55 |
| CCc1ncc2c(n1)CN(Cc1nc(-c3ccsc3)oc1C)CC2 | -6.04 | -18.4 | -33 | 12.2 | -1.77 | -0.719 | 9.73 | -1.35 | 19.2 | 16.1 | 2.49 |
| CCN1CCN(S(=O)(=O)c2cc(C)c(Cl)cc2Cl)CC1 | -6.87 | -2.6 | 4.8 | 4.35 | -2.85 | 1.38 | -0.166 | 13.9 | -3.23 | -6.17 | 4.8 |
| Cn1ncc2c1NC(=O)CC2c1ccc(Cl)cc1Cl (stereo unspecified) | -0.731 | 2.63 | 4.33 | 1.29 | -8.67 | -1.18 | 11.8 | 18 | 0 | 2.6 | -4.32 |
| Cc1ccc(C#N)c(N2CCC(c3nccn3Cc3cscn3)CC2)n1 | -1.6 | 10.7 | -4.04 | 15.7 | 5.75 | 9.38 | 13.2 | 3.33 | 4.92 | 16.1 | -7.28 |
